Sampled rows, rich in hits. Any-hit rate of the full collection: about 0.91%.
Proteasome disasm: blocks ATP-dependent breakdown of the yeast 26S proteasome; hit rate 0.2% among 24,000; AID 751; anti-FLAG beads, GFP-proteasome disassembly, flow cytometry; inhibition of disassembly, % (concentration not given with the values);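 active = inhibition of disassembly above about 33%, limit read from the data; inconclusive = likely self-fluorescent, control bead median signal at least 40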;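 note: plate controls were ATP control with full disassembly for no effect and ATP-gamma-S intact proteasomes for full effect; higher percent means more bead fluorescence retained so stronger block of disassembly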
Prostate diff: activators of LNCaP prostate cell differentiation; flow cytometry side scatter, 4 d; side scatter shift, % at 10 µM; hit rate 0.56% among 24,000;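 active = side scatter shift above 30%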;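 note: androgen-responsive LNCaP prostate cancer cells in charcoal-stripped serum medium; percent of cells past a gate set so DMSO wells show 10% shift; higher shift means more granular cells and more differentiation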
QS inhibitor: blocks AIP-induced quorum sensing reporter in S. aureus; hit rate 0.3% among 24,000; S. aureus RN6390 RNAIII-GFP reporter, flow cytometry 3 h; inhibition, % at 2 µM;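 active = share of bacteria positive for the green fluorescent reporter and its mean brightness both inhibited by 50% or more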;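 note: 0% = AIP-stimulated control and 100% = unstimulated bacteria without AIP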
* marks the source's active call; other numbers are inactive results; ? = inconclusive; nt = not tested or not shown; ! = not active in a repeat.

SMILES	Proteasome disasm	Prostate diff	QS inhibitor
COc1ccc(N2C(=O)C3CCCN3C2c2ccc(Cl)cc2)cc1 (stereo not drawn)	-0.7	4.0	-0.5
O=C(CCS(=O)(=O)c1ccc(Br)s1)N1CCc2ccccc21	0.0	10.0	-0.3
Cc1noc(C)c1CSc1nnc2scc(-c3ccc(Cl)cc3)n12	-0.4	11.0	0.9
COc1ccc(CN(Cc2cc3cc4c(cc3[nH]c2=O)OCO4)C(=O)NC2CCCCC2)cc1	-5.2	8.0	24.4
COc1ccc(-c2coc3c(CN4CCCCC4)c(O)c(CN4CCCCC4)c(O)c3c2=O)cc1	1.0	36.0*	-1.4
Cc1cc(NC(=O)CC(C)(C)C)nc2c1c(=O)oc1ccccc12	9.4	6.0	72.2*!
O=C(N1CCN=C1SCc1cccnc1)C12CC3CC(CC(C3)C1)C2	0.1	14.0	-1.7
CCc1ccccc1NC(=O)CN1C(=O)C2CCCN2c2ncc(Cl)cc21 (stereo not drawn)	1.2	11.0	-2.6
O=C(CSc1ncnc2sc3c(c12)CCCCC3)NCc1ccco1	1.6	10.0	-0.8
CCCOc1ccc(/C=c2\sc3nc(-c4ccco4)nn3c2=O)cc1OCC	124.8*	0.0	-4.5
CC(C)(C)C(=O)CNS(=O)(=O)c1ccc(S(=O)(=O)NC2CCCC2)cc1	0.2	8.0	-0.2
CC(=O)Nc1ccc(Cl)cc1C(=O)O	-0.3	7.0	-2.7
COc1cccc(N2CCN(Cc3nc(N)nc(Nc4ccccc4OC)n3)CC2)c1	-0.9	12.0	-0.3
Cc1ccc(S(=O)(=O)Nc2cc(C(=O)NCCN3CCCC3)ccc2N2CCCCC2)cc1	105.2*	22.0	3.0
CCOC(=O)c1[nH]c(C)c(C(=O)N2CCN(C(=O)OCC)CC2)c1CC	-2.5	9.0	-0.7
COC(=O)c1ccccc1NC(=O)CN1C(=O)C2CCCN2c2ncc(Cl)cc21 (stereo not drawn)	48.7*	8.0	3.3
N#Cc1c(NC(=O)COC(=O)C2CC3C=CC2C3)oc(-c2ccccc2)c1-c1ccccc1 (stereo not drawn)	-2.7	4.0	90.6*
COc1ccc(C(=O)c2coc3ccc(O)c(CN4CCCC4)c23)cc1	-0.4	6.0	-6.9
CC(=O)Oc1cccc(/C=c2\sc3nc(-c4ccco4)nn3c2=O)c1	2.3	5.0	-0.8
COc1ccc(OC)c(C2N(c3ccc(Cl)cc3)C(=O)C3CCCN32)c1 (stereo not drawn)	84.6*	12.0	4.8
c1cc2c(cc1C1CCCN1)OCCCO2 (stereo not drawn)	3.1	6.0	-2.7
CCCC(=O)Nc1cc(C)c2c(=O)oc3ccccc3c2n1	4.8	7.0	1.2
CCOc1ccc(NC(=O)C2CCCN(S(=O)(=O)c3c(C)n[nH]c3C)C2)cc1 (stereo not drawn)	-1.3	2.0	-3.1
Cc1cc(N2CCN(C)CC2)nc2ccc(NC(=O)c3ccc4c(c3)OCO4)cc12	-2.0	57.0*	-7.3
CCc1ccc(Nc2cc(=O)n(C3CCCCC3)c(=O)[nH]2)cc1	17.6	14.0	9.2
SMILES	Proteasome disasm	Prostate diff	QS inhibitor
CCCn1c(=S)[nH]c2cc(C(=O)N3CCN(c4ccccc4OC)CC3)ccc2c1=O	0.3	1.0	66.0*
CC(C)(C)c1ccc(C(=O)Nc2cnccn2)cc1	-0.7	7.0	0.0
Cc1ccc(NC(=O)c2cc(C)on2)cc1	1.0	5.0	76.1*
CC1=CC(=C2C(=O)c3ccccc3C2=O)C=C(C)O1	34.5	11.0	1.7
COc1ccc(C(=O)N(Cc2ccco2)C(C(=O)NC2CCCC2)c2ccc(O)cc2)cc1OC (stereo not drawn)	1.7	13.0	-0.8
O=C(CN1C(=O)C2CCCN2c2ncc(Cl)cc21)NCc1ccc2c(c1)OCO2 (stereo not drawn)	54.8*	10.0	0.9
O=C(/C=N/O)NCc1ccncc1	0.3	16.0	3.1
COC(=O)c1ccccc1NC(=O)C12CCC(C)(C(=O)O1)C2(C)C (stereo not drawn)	0.1	6.0	0.2
CCC(C)NC(=O)c1cn(C)c(=O)c2cc(OC)c(OC)cc12 (stereo not drawn)	-1.7	37.0*	0.1
CCOC(=O)C1=C(C)N=C2SC(C)C(=O)N2C1c1ccc(OCC)c(OCC)c1 (stereo not drawn)	-1.4	14.0	2.0
COc1ccccc1OCC(=O)Nc1oc(-c2ccccc2)c(-c2ccccc2)c1C#N	nt	nt	1.0
Cc1cc(N2CCN(C)CC2)nc2ccc(NC(=O)c3ccc(Br)o3)cc12	-0.8	35.0*	-11.2
CCOc1ccccc1NC(=O)CCC(=O)Nc1ccc2nc(N3CCN(C)CC3)cc(C)c2c1	-0.3	5.0	-0.7
c1csc(CCNc2ncnc3sc4c(c23)CCC4)c1	-1.1	14.0	66.8*
O=C(Cn1ccc2ccccc2c1=O)N1CCN(Cc2ccc3c(c2)OCO3)CC1	-1.9	11.0	-1.5
Cc1ccc(Cn2c(=O)n(Cc3ccco3)c(=O)c3ccccc32)cc1	-1.1	3.0	5.3
O=C(CN1CCN(Cc2ccc3c(c2)OCO3)CC1)N1CCc2[nH]c3ccc(F)cc3c2C1	10.7	50.0*	-1.2
C=CCSc1nnc2n(-c3ccccc3OC)c(=O)c3c4c(sc3n12)CCC4	0.3	24.0	12.5
CC1CCC(NC(=O)CN2C(=O)C3CCCN3c3ncc(Cl)cc32)CC1 (stereo not drawn)	16.8	12.0	1.9
CCCS(=O)(=O)N1CCCC(C(=O)NCCCN2CCN(c3cccc(Cl)c3)CC2)C1 (stereo not drawn)	0.4	3.0	-0.8
COC(=O)c1ccccc1S(=O)(=O)N(Cc1cc2cc3c(cc2[nH]c1=O)OCO3)C1CCCCC1	0.1	41.0*	2.5
CCOCCCNC(=O)c1cn(C)c(=O)c2cc(OC)c(OC)cc12	-0.6	9.0	-1.6
CCOC(=O)N1CCN(C(=O)c2ccc3c(=O)n(Cc4ccccc4)c(=S)[nH]c3c2)CC1	-0.2	12.0	-1.6
CC(=O)N1C(=O)C(=C2C=C(C)OC(C)=C2)c2ccccc21	85.2*	3.0	-0.3
CCc1ccc(NC(=O)c2cc(C)on2)cc1	1.7	4.0	-3.8
SMILES	Proteasome disasm	Prostate diff	QS inhibitor
Cc1ccc(S(=O)(=O)Nc2cc(C(=O)NCCN(C)C)ccc2N2CCCCC2)cc1	0.0	17.0	-0.5
Cc1cc2c(=O)n(CC(=O)NCC(=O)N3CCN(Cc4ccccc4)CC3)cnc2s1	2.6	5.0	4.3
Cc1cc2c(c(Sc3ccccc3)n1)C(=O)OC2	1.0	3.0	3.3
COc1ccc(Nc2nc(N)nc(CN3CCC(Cc4ccccc4)CC3)n2)cc1	0.6	49.0*	3.0
CCOc1ccc(NC(=O)CN2C(=O)C3CCCN3C2=O)cc1 (stereo not drawn)	-0.3	5.0	2.0
O=c1cc(Nc2ccc3c(c2)OCCO3)[nH]c(=O)n1C1CCCCC1	107.9*	6.0	-4.6
O=C(CSc1nnc(CNC(=O)c2cccs2)o1)Nc1cccc(C(F)(F)F)c1	0.9	3.0	6.1
CCOc1ccc(NC(=O)C2CCCN(S(=O)(=O)c3c(C)nn(C)c3C)C2)cc1 (stereo not drawn)	?	12.0	96.0*
CCN1CCN(c2cc(C)c3cc(NC(=O)c4cnccn4)ccc3n2)CC1	0.7	1.0	-5.9
CCOC(=O)CSc1nc2ccc(N3CCOCC3)cc2c(=O)n1Cc1ccc2c(c1)OCO2	-0.3	3.0	0.5
O=C(CN1CCOCC1)N1CCN(C(=O)CN2CCOCC2)CC1	-1.6	2.0	-2.9

Screening results as filed in PubChem BioAssay.
